Assay [1] in a line: Quantitative High-Throughput drug screen in 47 multiple myeloma cell lines against the NCATS MIPE library collection: MOLP8_DSMZ cell viability assay (AID 1918977). Further: nearly all actives have a fitted effect of over 45% in size. Further: potency means the concentration at half of the fitted maximal effect. An outline of the steps: (§1)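 ATP-based luminescence (CellTiter-Glo, 5 min RT incubation) quantified surviving cells following two days' treatment with MIPE 4.0 agents at 37 °C, 5% CO2.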
The nature of assay [2]: Quantitative High-Throughput drug screen in 47 multiple myeloma cell lines against the NCATS MIPE library collection: NCIH929_DSMZ cell viability assay (AID 1918978). Further: nearly all actives have a fitted effect of over 35% in size. Further: potency means the concentration at half of the fitted maximal effect. An outline of the steps: as §1
The nature of assay [3]: Quantitative High-Throughput drug screen in 47 multiple myeloma cell lines against the NCATS MIPE library collection: OCIMY1_PLB cell viability assay (AID 1918979).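 Further: series mostly up to about 46 µM; 100% = DMSO-only wells and 0% = cell-free media-only wells; nearly all actives have a fitted effect of over 35% in size.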 An outline of the steps:
as §1

Assay [4] can be described thus: Quantitative High-Throughput drug screen in 47 multiple myeloma cell lines against the NCATS MIPE library collection: MM1S_ATCC cell viability assay (AID 1918980). Further: nearly all actives have a fitted effect of over 45% in size. Further: potency means the concentration at half of the fitted maximal effect. An outline of the steps:
as §1

The nature of assay [5]: Quantitative High-Throughput drug screen in 47 multiple myeloma cell lines against the NCATS MIPE library collection: MM1R_ATCC cell viability assay (AID 1918981). Further: nearly all actives have a fitted effect of over 35% in size. Further: potency means the concentration at half of the fitted maximal effect. The method, boiled down:
as §1

A short description of assay [6]: Quantitative High-Throughput drug screen in 47 multiple myeloma cell lines against the NCATS MIPE library collection: KMS28PE_JCRB cell viability assay (AID 1918983). Further: nearly all actives have a fitted effect of over 35% in size. The method, boiled down:
as §1

A short description of assay [7]: Quantitative High-Throughput drug screen in 47 multiple myeloma cell lines against the NCATS MIPE library collection: OPM1_PLB cell viability assay (AID 1918989). Further: nearly all actives have a fitted effect of over 40% in size. Further: potency means the concentration at half of the fitted maximal effect. The method, boiled down:
as §1

Assay [8] is described as follows: Quantitative High-Throughput drug screen in 47 multiple myeloma cell lines against the NCATS MIPE library collection: XG6_PLB cell viability assay (AID 1919865). Further: nearly all actives have a fitted effect of over 40% in size. Further: potency means the concentration at half of the fitted maximal effect. An outline of the steps: as §1
The nature of assay [9]: Quantitative High-Throughput drug screen in 47 multiple myeloma cell lines against the NCATS MIPE library collection: XG1_PLB cell viability assay (AID 1919866). Further: nearly all actives have a fitted effect of over 35% in size. Further: potency means the concentration at half of the fitted maximal effect. The method, boiled down:
as §1

Assay [10] is described as follows: Quantitative High-Throughput drug screen in 47 multiple myeloma cell lines against the NCATS MIPE library collection: VP6_DJ cell viability assay (AID 1919867). Further: nearly all actives have a fitted effect of over 40% in size. Further: potency means the concentration at half of the fitted maximal effect. An outline of the steps:
as §1

Assay [11] in a line: Quantitative High-Throughput drug screen in 47 multiple myeloma cell lines against the NCATS MIPE library collection: LP1_DSMZ cell viability assay (AID 1918982). Further: nearly all actives have a fitted effect of over 35% in size. The method, boiled down:
as §1

Assay [12] can be described thus: Quantitative High-Throughput drug screen in 47 multiple myeloma cell lines against the NCATS MIPE library collection: L363_DSMZ cell viability assay (AID 1918984). Further: nearly all actives have a fitted effect of over 40% in size. Further: potency means the concentration at half of the fitted maximal effect. An outline of the steps: as §1
Assay [13] is described as follows: Quantitative High-Throughput drug screen in 47 multiple myeloma cell lines against the NCATS MIPE library collection: SKMM1_PLB cell viability assay (AID 1919863). Further: nearly all actives have a fitted effect of over 35% in size. Further: potency means the concentration at half of the fitted maximal effect. On viability: series mostly up to about 46 µM. Conditions: SKMM1 myeloma viability, CellTiter-Glo ATP, 48 h; viability: active compounds read low. The method, boiled down:
as §1

Assay [14] can be described thus: Quantitative High-Throughput drug screen in 47 multiple myeloma cell lines against the NCATS MIPE library collection: U266_ATCC cell viability assay (AID 1919864). Further: nearly all actives have a fitted effect of over 35% in size. Further: potency means the concentration at half of the fitted maximal effect.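 On viability (% of DMSO control): 0% = media-only wells without cells and 100% = DMSO-only wells.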 The method, boiled down:
as §1

A short description of assay [15]: Quantitative High-Throughput drug screen in 47 multiple myeloma cell lines against the NCATS MIPE library collection: KMS34_JCRB cell viability assay (AID 1918985). Further: nearly all actives have a fitted effect of over 40% in size. Further: potency means the concentration at half of the fitted maximal effect. The method, boiled down:
as §1

A short description of assay [16]: Quantitative High-Throughput drug screen in 47 multiple myeloma cell lines against the NCATS MIPE library collection: OCIMY5_PLB cell viability assay (AID 1918988). Further: nearly all actives have a fitted effect of over 65% in size. Further: potency means the concentration at half of the fitted maximal effect. The method, boiled down:
as §1

Assay [17] in a line: Quantitative High-Throughput drug screen in 47 multiple myeloma cell lines against the NCATS MIPE library collection: MMM1_PLB cell viability assay (AID 1918976). The method, boiled down: as §1
Assay [18] in a line: Quantitative High-Throughput drug screen in 47 multiple myeloma cell lines against the NCATS MIPE library collection: UTMC2_PLB cell viability assay (AID 1919868). Further: nearly all actives have a fitted effect of over 55% in size. Further: potency means the concentration at half of the fitted maximal effect.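 On viability (% of DMSO control): 100% = DMSO-only wells and 0% = media-only wells without cells.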 Conditions: CellTiter-Glo ATP luminescence, 48 h; viability (% of DMSO control): at 45.8 µM. The method, boiled down: as §1
The nature of assay [19]: Quantitative High-Throughput drug screen in 47 multiple myeloma cell lines against the NCATS MIPE library collection: OCIMY7_PLB cell viability assay (AID 1918987). Further: potency means the concentration at half of the fitted maximal effect; nearly all actives have a fitted effect of over 65% in size. An outline of the steps: as §1

In PubChem BioAssay (NCATS) one finds Potency and viability data, which are given here for 19 molecules.

SMILES strings stand for the structures. Records with an inconclusive call do not appear. A number with no mark means an inactive call. Activity calls are given as the source filed them. The call rests on the fitted dose curve; in most records, active means well fitted curve in the direction sought with a large enough effect; inconclusive means small, poorly fitted or top-dose-only effect, or another doubt; inactive means no such curve, though single readings can be large; an effect the other way counts as inactive or inconclusive.

Take `CCC(C)N(C)C(=O)c1cc2ccccc2c(-c2ccccc2Cl)n1` (stereo not drawn): the Potency result in assay [1], in assay [2], in assay [3], in assay [5], in assay [6] and in assay [7] was “inactive” each time. For the same molecule, the Potency was 23.5 µM (active) in assay [4], 8.33 µM (active) in assay [8], 5.26 µM (active) in assay [9] and 6.62 µM (active) in assay [10].
For `Cc1c(C)c2c(c(C)c1O)CCC(C)(COc1ccc(CC3SC(=O)NC3=O)cc1)O2` (stereo not drawn), the Potency entry in assay [1], in [3], in [5], in assay [11], in assay [6] and in assay [12] was “inactive” each time. Besides, the Potency entry in assay [7], in assay [14], in assay [9] and in assay [10] was “inactive” throughout. In assay [13], the viability is 114%.
For `O=C(O)CCc1ccc(NCc2cccc(Oc3ccccc3)c2)cc1`, the Potency entry in assay [1], in assay [2], in [4], in [5], in assay [11] and in assay [6] was “inactive” throughout. Also, the Potency entry in [12], in [15], in assay [16], in assay [8], in assay [9] and in [10] was “inactive” in each case. For the same molecule, in assay [13], the viability was 111%.
On to `COc1cc2c(cc1OC)CN(CCc1ccc(NC(=O)c3cccc4c(=O)c5cccc(OC)c5[nH]c34)cc1)CC2`, for which the Potency in assay [17] is 20.9 µM (active); in [4] it was 2.64 µM (active); in [7], 16.6 µM (active); in [14], 9.35 µM (active). The Potency entry in assay [15] and in assay [10] was “inactive” in each case.
For the molecule `OC(CN1CCC(Cc2ccc(F)cc2)CC1)c1ccc(Cl)cc1` (stereo not drawn), the Potency result in assay [1], in assay [2], in [12], in assay [7], in assay [8] and in [9] was “inactive” in each case. For the same molecule, the Potency entry in assay [18] was “inactive”.
As for `Cc1cnc(NC(=O)C2=C(O)c3ccccc3S(=O)(=O)N2C)s1`, the Potency result in assay [1], in [2], in [3], in [5], in [11] and in assay [6] was “inactive” in each case. The Potency result in assay [15], in assay [16] and in assay [7] was “inactive” throughout.
On to `OC(CCN1CCCCC1)(c1ccccc1)C1CC2C=CC1C2` (stereo not drawn), for which the Potency result in [1], in assay [2], in assay [3], in [11], in assay [6] and in assay [15] was “inactive” in each case. The Potency entry in assay [16], in [7], in [14], in assay [8], in assay [9] and in assay [10] was “inactive” each time.
With `COc1ccc(CCN2CCN(CCCc3ccccc3)CC2)cc1OC`, the Potency entry in assay [1], in assay [2], in assay [5], in assay [6], in assay [7] and in assay [9] was “inactive” each time. Also, in assay [13], the viability was 104%. Also, in assay [8], the Potency was 4.69 µM (active).
As to `O=C(c1cc(Cc2n[nH]c(=O)c3ccccc23)ccc1F)N1CCN(C(=O)C2CC2)CC1`, the Potency result in [1], in assay [15] and in assay [7] was “inactive” throughout. Besides, the Potency was 23.5 µM (active) in assay [4], 2.64 µM (active) in assay [19], 13.2 µM (active) in assay [8] and 10.5 µM (active) in [18]. In addition, in [13], the viability was 93.3%.
Consider `O=NN(CCCl)C(=O)NCCCl`, for which the Potency result in assay [1], in [2], in assay [5], in assay [11], in assay [12] and in [7] was “inactive” each time. The Potency entry in assay [8], in assay [9] and in [10] was “inactive” throughout. For the same molecule, the viability in assay [13] was 118%.
On to `NC(=O)c1ccc(-c2nc(-c3ccc4c(c3)OCO4)c(-c3ccccn3)[nH]2)cc1`, for which the Potency result in assay [1], in assay [2], in assay [3], in assay [4], in assay [14] and in assay [8] was “inactive” throughout. The Potency is 7.43 µM (active) in assay [5], 2.64 µM (active) in [15] and 9.35 µM (active) in assay [16].
Regarding `CCCCNc1cc(C(=O)O)cc(S(N)(=O)=O)c1Oc1ccccc1`, the Potency entry in assay [1], in assay [2], in assay [3], in assay [5], in assay [11] and in assay [6] was “inactive” each time. In addition, the Potency entry in assay [12], in assay [15], in assay [7], in assay [9] and in assay [10] was “inactive” in each case. In assay [13], the viability is 158%.
In the case of `CN[C@@H](C)C(=O)N[C@H]1CCCC[C@H]2CC[C@@H](C(=O)N[C@@H](c3ccccc3)c3cn(CCCCc4ccc(CCCCn5cc([C@@H](NC(=O)[C@@H]6CC[C@@H]7CCCC[C@H](NC(=O)[C@H](C)NC)C(=O)N76)c6ccccc6)nn5)cc4)nn3)N2C1=O`, the Potency result in assay [1], in [3], in [6] and in assay [15] was “inactive” each time. The Potency in assay [2] is 8.33 µM (active); in assay [4] it was 18.7 µM (active); in assay [19] it was 0.001 µM (active); in assay [16], 16.6 µM (active); in [7], 16.6 µM (active); in assay [13], 0.0037 µM (active). The Potency in assay [8] is 20.9 µM (active); in [9] it was 23.5 µM (active); in assay [10] it was 18.7 µM (active).
Take `NC(=O)c1ccc(-c2nc(-c3ccc4c(c3)OCCO4)c(-c3ccccn3)[nH]2)cc1`: the Potency entry in [1], in assay [2], in [3], in assay [5] and in assay [18] was “inactive” each time. The Potency was 20.9 µM (active) in assay [12], 18.7 µM (active) in assay [16], 8.33 µM (active) in assay [8] and 23.5 µM (active) in assay [10]. Besides, in assay [13], the viability is 112%.
`CCC(C)(C)C(=O)O[C@H]1C[C@@H](C)C=C2C=C[C@H](C)[C@H](CC[C@@H]3C[C@@H](O)CC(=O)O3)[C@H]21`: the Potency is 13.2 µM (active) in [1]; 13.2 µM (active) in assay [2]; 16.6 µM (active) in [4]; 13.2 µM (active) in assay [12]; 18.7 µM (active) in assay [16]; 8.33 µM (active) in assay [7]. Moreover, the Potency is 18.7 µM (active) in assay [13]; 18.7 µM (active) in assay [8]; 9.35 µM (active) in assay [9]; 16.6 µM (active) in [10]; 14.8 µM (active) in assay [18]. Moreover, the Potency entry in assay [3] is “inactive”.
`OC[C@H](Cc1ccccc1)Nc1nc(Oc2ccc3c(c2)CCC3)nc2c1ncn2Cc1ccc(-c2ccccc2)cc1`: the Potency result in assay [1], in assay [5], in [6] and in assay [10] was “inactive” in each case. Further, in [7], the Potency was 11.8 µM (active).
On to `Nc1ccc(S(=O)(=O)Nc2ccnn2-c2ccccc2)cc1`, for which the Potency entry in assay [1], in assay [2], in assay [3], in [4], in assay [5] and in [11] was “inactive” in each case. Besides, the Potency entry in assay [6], in [12], in [15] and in assay [8] was “inactive” throughout. The viability in assay [13] was 145%.
Turning to `Clc1cccc(Cl)c1NC1=NCCN1`, the Potency result in assay [1], in assay [2], in assay [3], in [6], in assay [12] and in assay [16] was “inactive” each time. Further, the Potency entry in assay [7], in assay [14], in assay [8] and in assay [9] was “inactive” throughout. Further, the values for the Potency in assay [4] and in assay [10] were 18.7 µM (active) and 5.26 µM (active), respectively.
As to `COc1ccccc1-c1cccc(-c2c(O)c3cc(C#N)c(Cl)cc3[nH]c2=O)c1`, the Potency entry in assay [1], in [3], in assay [4], in assay [5], in [6] and in assay [16] was “inactive” in each case. The Potency entry in assay [14] was “inactive”. In assay [13], the viability is 104%. Besides, the Potency in assay [8] is 34 µM (active); in assay [10] it was 21.5 µM (active).
